Screens (PubChem)
Shown are actives, neighbours in structure and some others; about 1.2% of the full set was active somewhere.
MEP2 TOR yeast = yeast TOR pathway MEP2-GFP modulation. S. cerevisiae MEP2-GFP strain, flow cytometry GFP, 3 h; 100% = DMSO control level. GFP response vs DMSO, % at 10 µM. 0.51% of 330,000 active;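 active = GFP response versus DMSO above a set limit, roughly screen mean plus 3 SD, cut at about 180% in these data; inconclusive = fewer than 70 cells counted for a yeast strain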;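 note: median GFP fluorescence of the barcode-gated MEP2-GFP cells per well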
DSG3 Ab inh = blocks pemphigus antibody binding to human desmoglein-3 | P32926 | DSG3-coupled beads, scFv-anti-DSG3-GFP binding, flow cytometry; hits give low values | binding (percent of control), % at 10 µM | 0.48% of 310,000 active | AID 588358;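 active = binding more than 3 SD below its plate's average and above zero; inconclusive = below that plate limit but binding exactly zero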;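 note: hits lower antibody fragment binding to DSG3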
Target sequence (P32926 whole entry, looked up, the tested form may be a part): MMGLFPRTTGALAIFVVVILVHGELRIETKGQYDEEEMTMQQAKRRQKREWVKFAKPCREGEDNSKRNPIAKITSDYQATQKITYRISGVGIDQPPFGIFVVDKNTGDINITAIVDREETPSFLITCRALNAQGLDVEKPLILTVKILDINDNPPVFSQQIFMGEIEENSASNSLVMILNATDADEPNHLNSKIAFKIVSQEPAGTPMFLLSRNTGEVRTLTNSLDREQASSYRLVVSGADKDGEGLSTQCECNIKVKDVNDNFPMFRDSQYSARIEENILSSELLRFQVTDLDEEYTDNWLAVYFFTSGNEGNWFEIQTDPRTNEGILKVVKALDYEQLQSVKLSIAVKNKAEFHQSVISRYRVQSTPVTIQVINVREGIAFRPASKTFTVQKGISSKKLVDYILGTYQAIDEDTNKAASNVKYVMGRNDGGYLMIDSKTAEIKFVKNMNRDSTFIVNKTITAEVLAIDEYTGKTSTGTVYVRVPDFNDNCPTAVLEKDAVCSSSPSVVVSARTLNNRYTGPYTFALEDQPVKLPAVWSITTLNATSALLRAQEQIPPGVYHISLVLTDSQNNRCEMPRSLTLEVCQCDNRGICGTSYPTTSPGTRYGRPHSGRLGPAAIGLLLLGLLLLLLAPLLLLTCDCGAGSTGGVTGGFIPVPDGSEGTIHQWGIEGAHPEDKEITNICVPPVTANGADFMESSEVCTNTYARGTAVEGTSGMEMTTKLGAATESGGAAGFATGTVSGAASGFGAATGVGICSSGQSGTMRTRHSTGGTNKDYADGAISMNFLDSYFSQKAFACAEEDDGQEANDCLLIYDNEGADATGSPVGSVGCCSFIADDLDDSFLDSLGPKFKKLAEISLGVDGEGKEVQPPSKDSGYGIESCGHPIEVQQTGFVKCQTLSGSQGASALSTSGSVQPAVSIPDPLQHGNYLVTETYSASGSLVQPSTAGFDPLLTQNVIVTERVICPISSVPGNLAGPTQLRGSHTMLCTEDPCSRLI
LAP4-GFP MLPCN = yeast TOR pathway LAP4-GFP modulation | S. cerevisiae LAP4-GFP multiplex, flow cytometry GFP, 3 h; median GFP as percent of DMSO wells | GFP response vs DMSO, % at 10 µM | 0.34% of 320,000 active;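 active = GFP response vs DMSO above a set limit, about the screen mean plus 3 SD, cut at about 150% in these data; inconclusive = under 70 cell events counted for the yeast strain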
RPL19A-GFP yeast = alters RPL19A-GFP fluorescence in TOR pathway yeast screen; 0.3% of 330,000 active; S. cerevisiae RPL19A-GFP strain, flow cytometry, 3 h; hits give low values; percent response vs DMSO, % at 10 µM;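 active = percent response vs DMSO below 50%; inconclusive = fewer than 70 events counted for the yeast strain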;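 note: median channel GFP fluorescence of the barcoded RPL19A-GFP strain; ratio of sample median GFP to plate DMSO average so 100% = DMSO; lower means less RPL19A-GFP as with rapamycin TOR inhibition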
AGP1-GFP MLPCN = alters AGP1-GFP fluorescence in TOR pathway yeast screen; GFP response vs DMSO, % at 10 µM; 0.02% of 320,000 active; AID 2066; S. cerevisiae AGP1-GFP multiplex flow cytometry, 3 h; GFP as percent of DMSO wells;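 active = GFP response relative to DMSO above a set limit, near screen average plus 3 SD, cut at about 150% in these data; inconclusive = fewer than 70 cells counted for the yeast strain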;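 note: median GFP channel fluorescence of the gated AGP1 strain per well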
CIT2 TOR yeast = yeast TOR pathway CIT2-GFP modulation; AID 2029; 0.065% of 320,000 active; GFP response vs DMSO, % at 10 µM; S. cerevisiae CIT2-GFP strain, flow cytometry, 3 h; 100 means same as DMSO wells;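 active = GFP response relative to DMSO above a set limit, near the screen mean plus 3 SD, cut at about 150% in these data; inconclusive = Fewer than 70 cells measured for a yeast strain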;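 note: ratio of well median GFP fluorescence to mean of DMSO wells on the plate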
* hit, by the source's call; ? = inconclusive; . = no result shown; ! = a repeat was not active; [ ] = remark or other dose.

SMILES	MEP2 TOR yeast	DSG3 Ab inh	LAP4-GFP MLPCN	RPL19A-GFP yeast	AGP1-GFP MLPCN	CIT2 TOR yeast
COc1ccc(-c2noc(CCC(=O)NC3CCCCCC3)n2)cc1OC	.	83*	.	.	.	.
CC(=O)Nc1ccc(NC(=O)CCCn2cnc3ccccc3c2=O)cc1	242*[may fluoresce violet]	96	84	96	16	?
COc1ccc(NC(=O)NC23CC4CC(CC(C4)C2)C3)cc1OC	283*[may fluoresce violet]	100	84	16*[may fluoresce violet]	.	?
Cc1cn(CC(=O)NCCCn2ccnc2)c(=O)[nH]c1=O	.	98	.	.	.	.
CCC(c1nnnn1CS(=O)(=O)c1ccc(C)cc1)N1CCN(c2nc3ccccc3s2)CC1 (configuration not stated)	101	104	105	102	108	103
O=C(c1ccc2c(c1)OCO2)N1CCC(Cc2ccccc2)CC1	273*[may fluoresce violet]	106	112	26*[may fluoresce violet]	?	?
Cc1ccc(CSCC(=O)N2CCOCC2)cc1	236*[may fluoresce violet]	97	72	56	?	?
COc1cc(NC(=O)C2CC(c3ccc(Cl)cc3)=NO2)cc(OC)c1OC (configuration not stated)	102	63*	99	98	102	101
CN(C)C(=O)N1CCc2ccc([N+](=O)[O-])cc21	.	106	.	.	.	.
COc1ccc(-c2cc(C(=O)O)c3ccccc3n2)c(OC)c1	101	.	98	99	102	106
C=CC[C@H](CC(=O)OC(C)(C)C)C(=O)OC[C@@H]1CCCN1C(=O)[C@@H](CC=C)CC(=O)N[C@H](CO)Cc1ccccc1	110	103	116	108	113	108
COc1ccc(/C=N/NC(=O)C2(C)NC(C)(C)Cc3ccccc32)cc1 (configuration not stated)	239*	.	158*	80	160*	148
O=C(Cn1nnc2ccccc21)c1ccc(Br)cc1	104	13*	104	98	100	99
Cc1ccc(S(=O)(=O)N(C)C)cc1NC(=O)CN1C(=O)NC2(CCc3ccccc32)C1=O (configuration not stated)	.	98	.	.	.	.
CSc1cccc(NC(=S)NN(C)C)c1	91	.	112	96	103	99
O=C(Nc1nnc(C23CC4CC(CC(C4)C2)C3)s1)c1ccco1	108	71*	95	107	103	99
Cc1cccc(NC(=O)CN2C(=O)NC(C)(c3ccc4c(c3)OCO4)C2=O)c1 (configuration not stated)	289*[may fluoresce violet]	97	72	20*[may fluoresce violet]	19	?
CCN1CCN(C(CNS(=O)(=O)c2ccccc2)c2cccnc2)CC1 (configuration not stated)	118	114	101	104	99	108
Cn1nnnc1N=N/C(=N/Nc1ccccc1)c1ccccc1	95	101	150*	96	98	86
COc1cccc(/C=C2/CCC(CN(C)C)C2=O)c1 (configuration not stated)	.	92	.	.	.	.
COc1ccc(C(=O)Nc2c(O)ccc3ccccc23)cc1OC	489*[may fluoresce violet]	.	105	43*[may fluoresce violet]	?	?
CCN(CC(=O)Nc1c(F)cccc1F)C(=O)/C=C/c1ccc2ccccc2n1	96	77*	99	98	102	95
COc1ccc(-c2cc(C(=O)N/N=C/c3ccc4c(c3)OCO4)c3ccccc3n2)c(OC)c1	107	77*	104	98	95	96
CCc1ccc(CN(Cc2cccnc2)C(=O)/C=C/c2ccc(OC)cc2)cc1	104	304	110	99	103	91
CCNC(=O)/C(C#N)=C/c1c(N2CCCCCC2)nc2ccccn2c1=O	109	96	94	106	104	101
SMILES	MEP2 TOR yeast	DSG3 Ab inh	LAP4-GFP MLPCN	RPL19A-GFP yeast	AGP1-GFP MLPCN	CIT2 TOR yeast
Cc1cccc(OCC(=O)Nc2ccc(N3CCN(C(=O)c4ccccc4)CC3)cc2)c1C	90	.	103	102	104	.
Cc1ccc(NC(=O)c2cccnc2)cc1C	106	16*	88	107	97	107
Cc1c(C(=O)NCCSCc2cccc(C(F)(F)F)c2)cnn1-c1ccc(F)cc1	96	.	153*	71	17	66
CCN(CC)c1ccc2cc(C(C)=O)c(=O)oc2c1	311*[may fluoresce violet]	72	106	19*[may fluoresce violet]	.	?
O=c1c(Cl)c(O)ccn1C1OC(CO)C(O)C1O (configuration not stated)	.	89	.	.	.	.
Cc1nn(-c2ccccc2)c(C)c1C1C(C#N)=C(N)Oc2n[nH]c(C)c21 (configuration not stated)	317*[may fluoresce violet]	104	113	43*[may fluoresce violet]	31	?
CSc1nc2ccc(S(N)(=O)=O)cc2s1	100	109	89	97	92	90
CNS(=O)(=O)c1ccc(CCC(=O)N2CCOCC2)cc1	103	114	90	100	96	103
O=[N+]([O-])c1ccc(OCc2cnc(Cl)s2)c([N+](=O)[O-])c1	88	87*	106	97	91	84
CCC(Sc1nc(=O)cc(N)n1-c1ccccc1)C(=O)Nc1cc(C)on1 (configuration not stated)	385*	103	183*	77	162*	125
O=[N+]([O-])c1cc(Cl)c(O)c2ncccc12	.	100	.	.	.	.
Cc1c(N(C)C(=O)COc2ccc3ccccc3c2)c(=O)n(-c2ccccc2)n1C	98	101	96	102	107	95
COC(=O)N/N=C/c1cn(Cc2ccccc2Cl)c2ccccc12	100	77	104	101	96	99
Cc1cc(C)c(C(=O)Cn2cnc3cc([N+](=O)[O-])ccc3c2=O)cc1C	196*	96	90	105	27	87
c1ccc(C(c2nnnn2Cc2cccs2)N2CCN(C3CCCC3)CC2)cc1 (configuration not stated)	231*[may fluoresce violet]	107	93	33*[may fluoresce violet]	?	?
CCc1c(C)c2cc(Cl)c(O)c(CN3CCCCC3)c2oc1=O	111	101	124	114	114	112
CCOc1ccc(C(=O)NNC(=O)c2cc(S(=O)(=O)N3CCOCC3)ccc2Cl)cc1	111	109	103	98	103	105
C[C@H]1COC(=O)[C@@H](Cc2ccc(F)cc2)CC/C=C/C[C@@H](CC(=O)N(CCO)Cc2ccccc2)C(=O)N1	98	80*	93	98	93	86
Cc1ccc(C)n1NC(=O)c1cccs1	101	83*	96	98	102	102
Cc1ccc(-n2nc(CN3CCOCC3)c(-c3ccccc3)c2N)c(C)c1	112	97	102	108	112	113
